# Source: PubChem BioAssay
# AHR activator: activators of human aryl hydrocarbon receptor; P35869; AID 2796; 320,000 tested, 2.5% active; activation, % at 5 µM; AHR-responsive luciferase reporter cells, luminescence; in the data active means activation above about 47%;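 further: 0% = vehicle wells and 100% = reference agonist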
# hcDAF12 agonist: activates DAF-12 receptor from parasite H. contortus; 370,000 tested, 1.4% active; HEK293 hcDAF-12 lit1-tk-luc reporter, luminescence; 0% DMSO, 100% Δ7-dafachronic acid; activation, % at 6.8 µM;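 active means activation above the mean of all tested compounds plus 3 SD, cut at about 5.5% in these data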;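 further: 100% = response to 3 µM Δ7-dafachronic acid high control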
# ssDAF-12 act: activators of S. stercoralis DAF-12 nuclear receptor | HEK293 ssDAF-12/GRIP1 lit1-tk-luc reporter, luminescence; % of 3 µM dafachronic acid response | activation, % at 6.8 µM | 370,000 tested, 1% active;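 active means activation above the mean over all tested compounds plus 3 SD, cut at about 0.9% in these data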;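 further: 0% = DMSO-only wells and 100% = 3 µM delta7-dafachronic acid wells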
# hgDAF12 agonist: agonists of H. glycines DAF-12 nuclear receptor. HEK293 GAL4-hgDAF12 UAS-luciferase reporter, agonist luminescence; normalized to butyrate control. activation, % at 6.8 µM. 370,000 tested, 1.8% active. AID 687014;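 active means activation above a cutoff set at the mean of all screened compounds plus 3 SD, cut at about 10% in these data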;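 further: 0% = DMSO wells and 100% = sodium butyrate wells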
# DAX1 inh-1: blocks DAX1 repression of SF-1 activated StAR promoter; HEK293T StAR-luciferase reporter, SF-1/DAX-1 repression relief; inhibition, % at 6.8 µM; 370,000 tested, 1.1% active; AID 652010;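 active means inhibition above the mean over all tested compounds plus 3 SD, cut at about 3.6% in these data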;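 further: 0% = DAX-1 cells with DMSO and 100% = cells lacking DAX-1 with DMSO; higher inhibition means more luminescence from relief of DAX-1 repression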
# DAX1 inh-2: inhibitors of human orphan nuclear receptor DAX1 (NR0B1) | 340,000 tested, 0.99% active | inhibition, % at 6.75 µM | AID 504766 | HEK293 Gal4-DAX1 luciferase reporter, luminescence;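 active means inhibition above the mean over all tested compounds plus 3 SD, cut at about 4.2% in these data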;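 further: 0% = DAX1-transfected cells with DMSO and 100% = empty-vector control cells with DMSO; inhibition shows as a rise in luminescence from relieved DAX1 repression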
# Target sequence (P51843 207-470 limits assumed): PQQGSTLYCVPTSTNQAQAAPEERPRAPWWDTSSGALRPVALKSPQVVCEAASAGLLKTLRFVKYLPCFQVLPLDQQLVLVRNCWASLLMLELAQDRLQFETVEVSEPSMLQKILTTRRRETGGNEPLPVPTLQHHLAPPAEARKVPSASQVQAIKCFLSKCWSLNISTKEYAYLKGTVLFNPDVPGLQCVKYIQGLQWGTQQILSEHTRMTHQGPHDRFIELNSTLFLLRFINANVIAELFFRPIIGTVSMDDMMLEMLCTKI
# The depositor's hits bear a star; · = not tested or not shown. Shown are actives, neighbours in structure and some others; about 5.7% of the full set was active somewhere.
SMILES,AHR activator,hcDAF12 agonist,ssDAF-12 act,hgDAF12 agonist,DAX1 inh-1,DAX1 inh-2
Cc1cccc(C)c1NC(=S)NC1CCCCC1,0.5,-0.2,-1.0,-2.5,0.4,-0.1
NC(=O)CCCn1c(C(=O)c2ccc(Cl)cc2)c2ccc(C(F)(F)F)cc2[n+]1[O-],60.7*,4.5,1.2*,-0.8,-0.3,0.0
CC(=O)N1c2ccc(S(=O)(=O)N3CCC(C(=O)N4CCN(c5cc(Cl)ccc5C)CC4)CC3)cc2CC1C (configuration not stated),1.3,-5.4,-2.2,-4.2,0.2,-1.5
COc1ccc(-c2nc(-c3ccc(C(=O)O)cc3)no2)cc1,1.8,6.9*,0.5,12.3*,3.9*,0.5
Cc1ccnc(NC(=O)CNC(=O)c2ccco2)c1,2.4,0.0,-0.4,1.3,3.8*,0.3
COc1ccc(C(=O)c2c(O)cc(-c3ccc(OC)cc3)oc2=O)cc1,7.4,-2.6,-0.6,2.4,-0.8,0.7
Cc1cc(C)nc(SC2CCCCC2O)n1 (configuration not stated),12.2,5.8*,-0.6,3.6,1.4,1.1
N#C/C(=C/c1ccc(-c2ccccc2)o1)c1nc(-c2cccs2)cs1,53.9*,5.4,-0.2,2.6,0.6,0.8
COc1ccc(/C=N/NC(=O)CN2CCCc3ccccc32)c(OC)c1,19.5,5.8*,0.2,0.5,0.5,-0.2
CCN(CC)S(=O)(=O)c1ccc2oc(Nc3ccccc3)nc2c1,32.7,1.5,0.3,4.4,0.2,0.6
COc1ccc(OCc2cc(C(=O)N3CCN(C4CCCC4)CC3)no2)c(Cl)c1,13.1,4.7,-0.9,10.0,2.6,0.1
Cc1ccc(OCC(=O)N/N=C/c2c[nH]c3ccccc23)c([N+](=O)[O-])c1,41.8,6.2*,-0.5,2.2,-0.7,1.9
Clc1ccc(C2=Nn3c(nnc3-c3n[nH]c4c3CCC4)SC2)cc1,48.8*,-2.1,-1.0,-4.0,-0.9,-0.8
CC(=O)Nc1ccc(Nc2nccc(C)n2)cc1,·,4.2,0.1,4.1,1.5,·
Cc1nc2cc(NC(=O)Nc3cccc([N+](=O)[O-])c3)ccc2n1C,0.9,2.2,-0.7,11.2*,2.5,3.8
Cc1c(Cl)ccc2sc(NC(=O)C3CC3)nc12,42.8,4.6,-0.3,1.1,-1.1,0.6
COc1ccc(C(=O)Nc2ccc3ccccc3c2)cc1OC,1.6,2.1,-0.5,11.7*,1.8,2.1
CC(=O)CC[C@H]1CC[C@]2(CCCN(C(=O)C(C)(C)C)C2)O1,·,0.3,2.2*,-0.9,0.2,·
CCOC(=O)c1[nH]c2c(c1C)C(=O)CC(c1ccco1)C2 (configuration not stated),10.3,-1.9,-0.3,-4.5,7.0*,-2.5
Cc1nn(-c2ccccc2)c(N)c1C(O)(C(F)(F)F)C(F)(F)F,1.7,-0.9,-1.2,-1.3,-0.1,1.5
O=[N+]([O-])c1ccc(O)c(Nc2ncnc3ccc(Br)cc23)c1,75.4*,1.3,-1.1,-1.3,-0.3,0.2
Nc1ccc2oc(-c3cccc(Br)c3)nc2c1,16.7,·,·,·,·,0.6
NC(=O)c1ccc(NC(=O)COC(=O)/C=C/c2cccs2)cc1,-3.5,-1.0,0.1,5.6,-0.5,0.2
COCc1ccc(C(=O)N(C)CC2CCCN(CCc3ccc(OC)cc3)C2)o1 (configuration not stated),5.6,1.6,0.2,9.7,4.5*,0.3
O=C1N(Nc2ccccc2)C(c2ccc(Br)cc2)C12CCCC2 (configuration not stated),-5.5,0.2,-2.0,-1.9,0.2,-0.8
SMILES,AHR activator,hcDAF12 agonist,ssDAF-12 act,hgDAF12 agonist,DAX1 inh-1,DAX1 inh-2
Brc1ccc(C2=Nn3c(nnc3-c3n[nH]c4c3CCC4)SC2)cc1,78.2*,-0.7,-1.0,0.1,-2.2,-1.9
C=CCNC(=O)CN(C(=O)c1ccncn1)c1cccc(Br)c1,·,-2.9,-0.9,-2.7,0.2,·
C=CCNc1nc(-c2ccc([N+](=O)[O-])cc2)cs1,-2.9,1.0,-0.7,11.6*,0.3,-0.6
COc1ccc2nc(NNC(=O)COc3ccccc3)sc2c1,71.5*,5.2,-0.2,0.9,1.4,0.9
Cc1cc(C)cc(C(=O)O/N=C(\N)c2ccc(Br)cc2)c1,10.2,2.2,-0.7,0.1,0.0,-1.4
CC(C)CN(C(=O)COC(=O)CSc1ccccc1F)c1c(N)n(Cc2ccccc2)c(=O)[nH]c1=O,0.4,-1.5,-1.3,0.3,-0.2,0.7
O=C(CNC(=O)c1ccco1)Nc1ccc(F)c(Cl)c1,·,-2.1,-1.0,-2.1,0.2,-0.6
Cc1ccnc(NC(=O)Nc2ccc3c(c2)OCO3)c1,9.1,2.2,-0.8,12.1*,2.7,1.9
COc1ccc(-c2nc(Cn3c(SCc4cccc(F)c4)nc4ccncc43)c(C)o2)cc1OC,27.2,-1.5,-1.6,0.1,-0.9,-0.7
NC(=O)c1ccccc1NC(=O)/C=C/c1ccc(Cl)cc1,-8.0,2.2,-0.1,13.0*,1.2,-0.8
O=C(NCc1ccc2c(c1)OCO2)OCc1ccccc1,·,2.2,-0.7,7.3,4.0*,·
Oc1ccc(Br)cc1-c1n[nH]c(=S)n1Cc1ccccc1,0.7,3.5,-1.9,-2.0,0.0,0.4
CCN(CC)CCCn1c2c(c(SCC(=O)Nc3cc(C)cc(C)c3)nc1=O)CCC2,·,0.3,-1.2,-1.4,4.4*,-0.1
COc1ccc(-c2cc3cc(OC)c(OC)cc3c(C)n2)cc1,81.8*,-0.1,-1.1,11.3*,0.6,0.2
N/C(=N\OC(=O)C12CC3CC(CC(C3)C1)C2)c1ccccn1,7.8,3.9,-0.8,10.9*,1.8,0.5
CCc1ccc(C(=O)NC(=S)Nc2ccc3c(c2)OCCO3)cc1,1.7,3.2,0.5,12.1*,3.0,3.2
O=c1[nH]cnc2c1ncn2Cc1ccc([N+](=O)[O-])cc1,-1.7,-3.0,-1.4,-0.7,-0.7,1.1
Cc1cc(/C(N)=N/OC(=O)c2ccc(Cl)cc2)no1,-5.3,3.6,0.0,11.5*,2.2,·
O=C(CSc1ncn[nH]1)NCc1ccccc1Cl,0.7,-2.0,-1.0,0.4,-0.3,0.2
COC(=O)CCC(=O)c1oc2ccc(Br)cc2c1N,0.8,1.4,-0.5,11.0*,2.5,3.0
CCOC(=O)c1[nH]c(C)c(C(=O)Nc2ccc(F)cc2)c1C,-0.9,-1.5,-0.8,-2.8,-0.8,-2.2
COc1ccc2oc(C(=O)CCC(=O)O)c(N)c2c1,1.8,2.4,-1.0,3.1,2.6,0.0
